# Measured values: PubChem BioAssay (NCI)
# Compounds without any hit were thinned out: in the full panel of roughly 83,000, 20% have a hit.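 For each line, cells grew in 96-well plates with the test compound present at a single concentration for 48 hours.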 A number with no mark means an inactive call. Active and inactive are the calls of the source. Rule for the calls: active = growth percent below 10; inactive = the rest.
# Key:
# Experiment in all cases: NCI-60 one-dose screen, 48 h (100 = growth as untreated, 0 = no growth, -100 = all killed)
# Settings in all cases: 10 µM unless noted
# [1] = test system: NCI-H23 lung
# [2] = test system: NCI-H226 lung
# [3] = test system: NCI-H322M lung
# [4] = test system: HOP-62 NSCLC
# [5] = test system: NCI-H460 lung
# [6] = test system: HOP-92 NSCLC
# [7] = test system: NCI-H522 lung
# [8] = test system: A549/ATCC NSCLC
# [9] = test system: 786-0 renal
# [10] = test system: COLO 205 colon
# [11] = test system: K-562 leukemia
# [12] = test system: MALME-3M melanoma
# [13] = test system: MDA-MB-231 breast
# [14] = test system: RXF 393 renal
# [15] = test system: SF-268 CNS
# [16] = test system: SF-295 CNS
# [17] = test system: SF-539 CNS
# [18] = test system: UACC-257 melanoma
# [19] = test system: M14 melanoma
# [20] = test system: DU-145 prostate
SMILES,growth [1],growth [2],growth [3] [%],growth [4] [%],growth [5],growth [6],growth [7],growth [8] [%],growth [9],growth [10],growth [11],growth [12],growth [13],growth [14],growth [15] [%],growth [16] [%],growth [17],growth [18],growth [19],growth [20] [%]
O=C(NCCc1ccccc1)/C(=C\c1ccc(Cl)cc1Cl)NC(=O)c1ccccc1,91.2%,101%,101,98.7,97.1%,80.5%,90%,101,107%,92.9%,122%,79.4%,90.8%,92.8%,95,99.5,94.1%,96.6%,96.4%,–
Oc1cc(O)c2c(c1)O[C@H](c1ccc(O)c(O)c1)[C@@H](O)C2,95.2%,96.6%,105,107,113%,98.5%,89.5%,97,106%,108%,104%,103%,98.4%,113%,–,97.8,111%,101%,112%,–
O=C1C=C(c2ccccc2)C(O)(c2ccccc2)C1 (stereo not drawn),99.1%,101%,106,101,110%,163%,94%,93.4,99.1%,104%,86.6%,108%,92.5%,115%,103,94.1,104%,97.7%,95.5%,–
O=S(Cc1ccccc1)/C(=C/NC(=S)Nc1cc(Cl)ccc1Cl)c1ccccc1 (stereo not drawn),97.1%,101%,93.7,92.8,107%,101%,85%,96.8,102%,109%,–,–,100%,103%,93.1,103,115%,99.5%,96.8%,106
COc1ccc2c(ccc[n+]2C)c1,99.6%,110%,105,106,106%,110%,54.7%,108,97.3%,111%,–,110%,101%,136%,125,114,101%,98.2%,108%,126
NC(CSSCC(N)C(=O)O)C(=O)O (stereo not drawn),20.2%,-9.33% (active),36.6,15.7,42.5%,17.3%,-6.34% (active),36.7,–,-19.2% (active),13.8%,4.18% (active),2.86% (active),-37.9% (active),28.1,11,-36.8% (active),5.8% (active),2.4% (active),36
O=C1NC(=O)/C(=C\c2ccncc2)N1,102%,99.8%,107,94.2,102%,85.7%,94.7%,106,106%,103%,117%,103%,99.1%,102%,97.6,104,92.7%,97.7%,92.6%,–
Cc1ccc[n+](CCC(N)=O)c1,95.3%,99.6%,103,87.2,91.4%,91.5%,90.2%,93.7,94.4%,107%,–,79.3%,92.3%,106%,97.6,93.5,87.3%,103%,109%,103
Cc1cccc(C)c1NC(=S)/N=C\c1c(O)[nH]c(=O)[nH]c1=O,104%,100%,98.5,87.7,105%,102%,86.4%,79.4,101%,103%,–,–,96.6%,108%,98,97.9,112%,81.8%,98.4%,111
O=C(NCc1ccccc1)/C(=C/c1ccccc1)NC(=O)c1ccccc1,104%,98%,104,104,103%,85.8%,90%,85.4,112%,110%,–,–,92.6%,93.7%,100,106,115%,81.1%,101%,111
Clc1ccc(C(SCc2ccccc2)SCc2ccccc2)cc1,86.1%,86.3%,111,92.1,98.3%,83%,80.5%,97.6,111%,90.1%,92.7%,75.8%,99.9%,88%,91,102,97.2%,88.2%,88.2%,–
NNC(=O)N/N=C1\C(=O)N(c2nccs2)C(=O)C(=O)C1c1nc2ccccc2s1 (stereo not drawn),95.6%,89.1%,105,81.3,101%,98.6%,83.1%,75.8,118%,98.6%,–,98.7%,90.4%,106%,96.3,109,106%,68.9%,105%,103
O=[n+]1ccn([O-])c2ccccc21,96%,89.8%,104,95,102%,78.6%,118%,–,103%,100%,109%,98.3%,94.6%,89.5%,95.8,107,99.1%,133%,96.7%,105
Oc1cccnc1CN1CCCC1,100%,97.9%,102,111,107%,79.7%,97.1%,98.2,–,103%,99.5%,107%,105%,116%,104,113,102%,98.3%,112%,113
O=c1nc(Nc2cccc(Cl)c2)oc2cc(Cl)oc(=O)c12,64.5%,94.9%,108,81.5,98.8%,47.2%,26.2%,–,85.2%,80.1%,81.6%,–,50.9%,42.5%,66.9,–,79.8%,87%,66.2%,113
N#Cc1ccc(OC(=O)Nc2c(Cl)cc(Cl)cc2Cl)cc1,109%,107%,100,103,139%,98.9%,89.8%,–,100%,128%,101%,95%,101%,125%,112,108,91.7%,97.7%,112%,111
COc1ccc(/C=C\C(=O)/C=C/c2ccc(OC)cc2)cc1,84.7%,81.4%,99.6,95.4,107%,109%,94.7%,–,83.5%,107%,9.76% (active),95.1%,–,100%,105,101,62.8%,106%,40.2%,96.4
O=C1C=CC(=O)C2=C1CCCC2,86.4%,79.6%,92,92.4,95.9%,135%,94%,–,107%,110%,46.3%,91.9%,–,103%,93.7,104,104%,95.6%,96.4%,101

SMILES,growth [1],growth [2],growth [3] [%],growth [4] [%],growth [5],growth [6],growth [7],growth [8] [%],growth [9],growth [10],growth [11],growth [12],growth [13],growth [14],growth [15] [%],growth [16] [%],growth [17],growth [18],growth [19],growth [20] [%]
CN(CCCN(C)CCC1CCCCC1)CCC1CCCCC1,64.1%,66.9%,94.6,57.3,29%,21.3%,69.6%,–,53.2%,-81% (active),-57.5% (active),-74.7% (active),-3% (active),-4.36% (active),84.2,27.1,-57.7% (active),-66.3% (active),-100% (active),83.8
COC1CC(OC(=O)c2ccc([N+](=O)[O-])cc2)C(COC(=O)c2ccc([N+](=O)[O-])cc2)O1 (stereo not drawn),105%,88.9%,113,118,105%,82.8%,118%,–,105%,112%,107%,140%,105%,103%,112,94.5,105%,91.9%,110%,119
Cc1ccc(NCN2C(=O)c3ccccc3C2=O)c(C)n1,112%,103%,103,110,111%,102%,112%,–,95.8%,112%,108%,–,115%,114%,105,106,116%,105%,97.6%,107
Cc1ccc(S(N)(=O)=O)cc1Cl,111%,105%,121,110,113%,101%,98.6%,–,100%,104%,92.3%,116%,98%,125%,108,113,106%,109%,105%,120
NNc1ncnc2nc[nH]c12,85.2%,47.9%,50.5,40.7,50.4%,86.9%,-15.7% (active),–,43.2%,52.5%,48.4%,120%,14.9%,–,83.7,45.9,101%,45.1%,48%,36.6
CSc1nsc(N)n1,97.9%,103%,87.9,90,97.3%,95.6%,90.3%,–,106%,99.4%,113%,93.5%,95.9%,108%,104,101,–,99.9%,97.6%,115
Nc1cc2c(cc1Cl)C(=O)c1ccccc1C2=O,0.869% (active),12.7%,30.2,26.8,0.87% (active),-1.69% (active),65%,–,-19% (active),76.2%,72.4%,64.7%,–,72.2%,44.5,35.4,-82% (active),89.8%,85.3%,67.7
CSCC[C@@H]1C(=O)N(C)[C@H](C(C)(C)C)N1C(=O)c1ccccc1,101%,102%,97.6,103,112%,108%,107%,–,106%,113%,114%,–,111%,111%,94.8,108,107%,100%,105%,106
N#C/C(=C\c1ccc2c(c1)OCO2)c1ccccc1,84%,90.9%,95.1,67.3,68.3%,64.5%,52%,–,95.5%,66.5%,21.4%,80.7%,66.8%,83.6%,86.4,71.3,80%,85.8%,59%,106
CC(=O)c1cccc(N(C)S(=O)(=O)c2ccc(C)cc2)c1,93%,95.7%,90.4,92.8,104%,72.3%,82.9%,–,94%,116%,47.8%,84%,93.1%,116%,93,93.2,79.1%,94.7%,77.6%,98.2
CCCCCCCCCCCCCC/C=C\C(CC(=O)O)C(=O)O (stereo not drawn),108%,109%,117,105,106%,106%,107%,–,103%,97.7%,154%,123%,102%,117%,103,110,108%,107%,–,110
CN1CCCN(C(c2ccccc2)c2ccc(Br)cc2)CC1 (stereo not drawn),87.1%,78.2%,39.7,76.8,82.5%,25.8%,90.8%,–,79.1%,81.5%,20.3%,63.1%,49%,–,61.6,57.8,75.2%,91%,-8.62% (active),94.8
C#CCSc1nnnn1-c1ccccc1,97.9%,82.5%,98,105,95.4%,50.5%,92.9%,–,92%,113%,86%,104%,96%,67.3%,82.5,81.1,80.2%,94.4%,104%,79.1
O=CNCCc1ccccc1,102%,98.9%,106,90.8,111%,88.5%,104%,–,102%,103%,89.9%,130%,105%,111%,110,95.8,115%,103%,102%,–
Cc1onc(-c2ccccc2Cl)c1C(=O)Cl,114%,110%,101,86.5,103%,77%,108%,–,101%,108%,101%,109%,101%,115%,117,91.7,113%,103%,108%,121
CC(C)N(C(=O)c1ccccc1)C(C)C,106%,93.6%,114,109,106%,97.8%,101%,–,106%,114%,103%,114%,119%,106%,105,105,98.3%,104%,97%,117
COC1OC(C(O)C(O)CO)C(O)C(O)C1O (stereo not drawn),106%,93.4%,98.1,88.5,106%,101%,111%,97.3,–,111%,104%,101%,–,98%,103,100,97.5%,95.6%,97.4%,118
